A number with no mark means an inactive call. No rule for the calls is given here.

For this assay, the target named is Pantothenate synthetase (Mycobacterium tuberculosis (strain ATCC 25618 / H37Rv)) (UniProt P9WIL5). Nature of the assay: Coupled enzyme confirmation of inhibitors against recombinant Mtb PanC (AID 375).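 Also: 0% = full reaction with vehicle and 100% = no enzyme background.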 Conditions: coupled enzyme assay; at 10 µM, stronger effect = higher value.
Pantothenate synthetase (Mycobacterium tuberculosis (strain ATCC 25618 / H37Rv)), sequence (P9WIL5 whole entry, looked up): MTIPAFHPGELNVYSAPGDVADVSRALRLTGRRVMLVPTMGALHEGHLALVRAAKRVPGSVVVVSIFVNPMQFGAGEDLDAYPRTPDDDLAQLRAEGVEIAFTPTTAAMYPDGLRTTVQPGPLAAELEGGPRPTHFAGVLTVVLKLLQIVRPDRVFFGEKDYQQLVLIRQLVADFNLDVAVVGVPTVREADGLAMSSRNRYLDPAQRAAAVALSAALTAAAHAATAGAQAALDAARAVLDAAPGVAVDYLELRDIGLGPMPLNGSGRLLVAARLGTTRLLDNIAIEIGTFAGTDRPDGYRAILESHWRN
For the compound `CC(c1ccco1)N(Cc1ccco1)C(=O)Nc1ccccc1` (stereo not given), the inhibition is 0%.
As for `Cc1ccc(NC(=O)CSc2nnc(-c3ccc(S(=O)(=O)N4CCOCC4)cc3)n2C)cc1`, the inhibition was 1%.
For `COc1ccc(C(=O)NCCSc2ccccn2)cc1` the value was 5%; for `CCOC(=O)N1CCN(C(=O)CN(Cc2ccccc2)S(=O)(=O)c2ccc(OC)c(C)c2)CC1`, 5%.
Take `CN(C)/C=N/c1ncnc2c1cnn2-c1ccc(C(F)(F)F)cn1`: the inhibition is 3%.
For `O=C(Nc1ccc(N2CCOCC2)cc1)c1cc2ccccc2o1` the value was 0%; for `CCOC(=O)CSc1nc2sc(C)c(C)c2c(=O)n1C`, 0%.
For the compound `COc1ccccc1-n1c(=O)c2c3c(sc2n2c(SC(C)C)nnc12)CCC3`, the inhibition is 1%.
`Cc1ccc(CS(=O)(=O)Cc2ccc(C(=O)NCc3ccccn3)o2)cc1`: the inhibition was 0%.
As to `CCOCCCNC(=O)c1ccc2c(c1)ncn2C1CCCC1`, the inhibition is 5%.
For `O=C(CSCc1cccs1)N1CCCC1` the value was 3%; for `CCOC(=O)c1c(C)[nH]c(C)c1C(=O)COC(=O)CNC(=O)c1ccc(OCC)cc1`, 0%.
To `O=C(NCCOC(=O)C1COc2ccccc2O1)C1COc2ccccc2O1` (stereo not given) belongs 0%.
On to `CN1CCN(CCCN2c3ccccc3Sc3ccc(Cl)cc32)CC1`, for which the inhibition was 0%.
For `Cc1cc2c(s1)c1cnn(CC(=O)NCCc3ccccc3)c(=O)c1n2C` the value was 0%; for `COc1cccc(-n2c(SCC(=O)OC(C)C)nnc2-c2cccnc2)c1`, 2%.
With `CCN(Cc1cc2cc(OC)ccc2[nH]c1=O)C(=O)Cc1ccc(OC)cc1`, the inhibition was 0%.
For `COc1ccc(-c2[nH]c(-c3cccc(OC)c3)nc2SCC(=O)NCc2ccco2)cc1` the value was 1%.
In the case of `COc1ccc(NC(=O)c2cc(C3CC3)on2)c(OC)c1`, the inhibition is 0%.
For `CC(=O)OC(C)C[N+](C)(C)C` (stereo not given), the inhibition is 3%.
For `Cc1ccccc1N(C)S(=O)(=O)c1ccc2[nH]cc(C(=O)NCC3CCCO3)c(=O)c2c1` (stereo not given) the value was 10%; for `CCCNC(=O)c1cc(-c2ccco2)on1`, 2%.
In the case of `Cc1cccc2cc(C#N)c(SCCN3CCCCC3)nc12`, the inhibition was 0%.
To `COc1ccc(C(=O)N2CCN(C(=O)c3ccco3)CC2)cc1OC` belongs 4%.
For the compound `N#CC1=C(N)N(c2ccccc2)C2=C(C(=O)CCC2)C1c1cccs1` (stereo not given), the inhibition was 0%.
In the case of `O=C(CCSc1ccccc1)N1CCN(C(=O)c2ccco2)CC1`, the inhibition was 0%.
Regarding `COc1ccccc1NC(=O)NC(N)=O`, the inhibition is 0%.
Consider `CN1[C@@H](CC(=O)c2ccccc2)CCC[C@H]1C[C@H](O)c1ccccc1`, for which the inhibition is 8%.
Regarding `FC(F)(F)C(F)(F)C(F)(F)c1nnc2ccc(N3CCOCC3)nn12`, the inhibition is 3%.
To `O=C(CCn1c(=O)sc2ccccc21)Nc1nccs1` belongs 0%; to `Cc1cc(S(=O)(=O)N2CCN(c3ncccn3)CC2)ccc1-n1cnnn1`, 1%; to `CCN=C1SC(CC(=O)Nc2ccccc2OCC)C(=O)N1CC` (stereo not given), 0%.
For `Cc1ccc(C)n1NC(=O)c1ccco1` the value was 0%; for `COc1ccc(-c2nc(N)nc(C)c2Oc2ccccc2Br)c(O)c1`, 0%.
For `Cc1cccc(NC(=O)CSc2nnc(-c3ccccc3C)o2)c1` the value was 0%.
As for `Cc1oc(-c2ccccc2)cc1C(N)=O`, the inhibition is 0%.
For `CC(=O)Nc1nc(=S)ss1` the value was 6%; for `C=CCn1c(SCC(=O)NC23CC4CC(CC(C4)C2)C3)nc(O)cc1=O`, 0%; for `COc1ccc(NC(=O)CSc2nnc(-c3ccncc3)n2CC2CCCO2)c(OC)c1` (stereo not given), 4%.
For `CCS(=O)(=O)N1CCC(C(=O)N2CCOCC2)CC1` the value was 2%.

The inhibition is the change of the read-out against control, counted positive when it falls.

The values are drawn from PubChem BioAssay.
